For 20 molecules, growth inhibition, inhibition and outcome results are on record in PubChem BioAssay.

Experiment [1] can be described thus: antimalarial activity against Dd2 strain (AID 2302;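 active = growth inhibition above 50% at the single 2 µM test dose, taken to imply half-maximal potency below 2 µM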;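 note: 0% = DMSO untreated growth and 100% = chloroquine plus artemisinin killed control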). The following applies: P. falciparum Dd2 in RBCs, LDH growth readout, 72 h; at 2 µM; active compounds read high.
Experiment [2] is described as follows: HepG2 cytotoxicity, primary screen, cytotoxicity control for P. falciparum antimalarial project, cell-based, ATP luminescence (AID 2303;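 active = inhibition above 50%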;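 note: 0% = DMSO wells and 100% = digitonin-killed cells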). As to conditions: HepG2 viability, 24-48 h, at 10 µM, active compounds read high.
Experiment [3] has as its target L-lactate dehydrogenase (Plasmodium falciparum (isolate CDC / Honduras)) (UniProt Q27743). In words: PfLDH activity inhibition – cell lysate, 3D7 strain, counter-screen for P. falciparum growth inhibition project (AID 2304).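 Note: 0% = vehicle and 100% = reference inhibitor.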 As to conditions: P. falciparum 3D7 crude extract, LDH APAD/NBT absorbance; at 2 µM; active compounds read high. (In general: Counterscreens check selectivity or assay interference.)

Experiment [4] is described as follows: inhibition of 3D7 malaria parasite growth – strain 3D7 (AID 2306).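 Note: 0% = DMSO wells and 100% = chloroquine plus artemisinin control wells.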 The following applies: P. falciparum 3D7 erythrocytic growth, LDH absorbance, 72 h; at 2 µM; active compounds read high.
For experiment [5], the target named is Calcium-dependent protein kinase 1 (Plasmodium falciparum (isolate 3D7)) (UniProt P62344). As to the kind of experiment: PfCDPK1 kinase inhibitors, biochemical, TCAMS library (AID 1159585; cut-off not given, nearly all actives have IC50 up to about 0.98 µM;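 note: inhibitors leave more ATP so luminescence rises with inhibition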). As to conditions: recombinant PfCDPK1, Kinase-Glo ATP depletion luminescence. Background: In Kinase-Glo more light means more ATP remaining.
Experiment [6] has as its target Plasmodium falciparum protein kinase 6 (PK6, PF3D7_1337100) (UniProt Q8IDW1). As to the kind of experiment: PfPK6 kinase inhibitors, biochemical, TCAMS library (AID 1159586). As to conditions: recombinant PfPK6, Kinase-Glo ATP depletion luminescence.
Experiment [7] addresses Protein kinase 7 (PK7), Plasmodium falciparum 3D7 (PF3D7_0213400) (UniProt Q7YTF7). As to the kind of experiment: inhibition of Plasmodium PK7 catalytic activity – biochemical, TCAMS antimalarial set, Kinase-Glo luminescence (AID 1159587). As to conditions: recombinant PfPK7, Kinase-Glo ATP depletion luminescence.
Experiment [8] deals with Calcium-dependent protein kinase 4 (Plasmodium falciparum (isolate 3D7)) (UniProt Q8IBS5). In words: PfCDPK4 kinase inhibitors, biochemical, TCAMS library (AID 1159588; cut-off not given, nearly all actives have IC50 up to about 0.91 µM). As to conditions: recombinant PfCDPK4, Kinase-Glo ATP depletion luminescence.

Unmarked numbers belong to inactive results. For some of these results: Measured potencies and affinities stand elsewhere. Active and inactive are the calls of the source. Unless noted, the rule behind the calls is not given here.

Chain of Calcium-dependent protein kinase 1 (Plasmodium falciparum (isolate 3D7)) (P62344 whole entry, looked up): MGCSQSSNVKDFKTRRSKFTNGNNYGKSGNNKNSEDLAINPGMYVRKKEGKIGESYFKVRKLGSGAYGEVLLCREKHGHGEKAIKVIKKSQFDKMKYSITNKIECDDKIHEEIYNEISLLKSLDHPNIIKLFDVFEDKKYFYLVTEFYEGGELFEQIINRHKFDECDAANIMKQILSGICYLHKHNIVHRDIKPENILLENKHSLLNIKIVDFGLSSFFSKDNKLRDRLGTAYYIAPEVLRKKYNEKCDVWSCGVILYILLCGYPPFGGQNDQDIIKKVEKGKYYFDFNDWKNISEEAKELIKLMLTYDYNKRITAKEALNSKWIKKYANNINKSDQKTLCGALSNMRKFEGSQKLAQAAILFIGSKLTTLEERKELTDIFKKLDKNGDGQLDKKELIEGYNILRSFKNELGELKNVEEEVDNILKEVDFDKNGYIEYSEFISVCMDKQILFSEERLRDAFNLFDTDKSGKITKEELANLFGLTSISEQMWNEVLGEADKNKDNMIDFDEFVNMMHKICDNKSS
Chain of L-lactate dehydrogenase (Plasmodium falciparum (isolate CDC / Honduras)) (Q27743 whole entry, looked up): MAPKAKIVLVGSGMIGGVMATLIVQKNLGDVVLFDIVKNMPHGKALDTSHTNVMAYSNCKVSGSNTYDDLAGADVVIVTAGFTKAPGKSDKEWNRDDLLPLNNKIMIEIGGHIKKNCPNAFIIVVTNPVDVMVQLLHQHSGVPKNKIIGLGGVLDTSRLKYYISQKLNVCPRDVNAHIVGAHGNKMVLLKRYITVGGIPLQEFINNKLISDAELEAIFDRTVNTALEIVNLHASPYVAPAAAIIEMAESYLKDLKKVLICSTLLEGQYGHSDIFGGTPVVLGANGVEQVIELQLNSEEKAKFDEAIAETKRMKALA
Chain of Protein kinase 7 (PK7), Plasmodium falciparum 3D7 (PF3D7_0213400) (Q7YTF7 1-343): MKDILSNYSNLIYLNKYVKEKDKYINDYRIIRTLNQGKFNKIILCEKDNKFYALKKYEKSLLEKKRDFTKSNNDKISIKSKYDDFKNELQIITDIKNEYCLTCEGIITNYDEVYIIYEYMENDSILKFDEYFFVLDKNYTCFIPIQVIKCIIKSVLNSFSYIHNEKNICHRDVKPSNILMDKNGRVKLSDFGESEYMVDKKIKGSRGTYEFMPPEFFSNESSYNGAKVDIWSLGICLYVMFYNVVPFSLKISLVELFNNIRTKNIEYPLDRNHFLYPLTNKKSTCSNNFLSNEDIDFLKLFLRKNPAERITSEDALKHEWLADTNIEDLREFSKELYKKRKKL
Chain of Plasmodium falciparum protein kinase 6 (PK6, PF3D7_1337100) (Q8IDW1 1-305): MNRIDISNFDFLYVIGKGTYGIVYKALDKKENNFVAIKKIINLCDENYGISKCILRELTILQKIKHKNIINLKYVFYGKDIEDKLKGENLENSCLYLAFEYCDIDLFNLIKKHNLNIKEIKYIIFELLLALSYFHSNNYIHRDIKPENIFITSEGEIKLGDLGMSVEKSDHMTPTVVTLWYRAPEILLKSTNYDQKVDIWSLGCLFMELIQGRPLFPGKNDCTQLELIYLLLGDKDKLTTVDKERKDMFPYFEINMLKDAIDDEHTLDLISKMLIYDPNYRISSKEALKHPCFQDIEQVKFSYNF
Chain of Calcium-dependent protein kinase 4 (Plasmodium falciparum (isolate 3D7)) (Q8IBS5 whole entry, looked up): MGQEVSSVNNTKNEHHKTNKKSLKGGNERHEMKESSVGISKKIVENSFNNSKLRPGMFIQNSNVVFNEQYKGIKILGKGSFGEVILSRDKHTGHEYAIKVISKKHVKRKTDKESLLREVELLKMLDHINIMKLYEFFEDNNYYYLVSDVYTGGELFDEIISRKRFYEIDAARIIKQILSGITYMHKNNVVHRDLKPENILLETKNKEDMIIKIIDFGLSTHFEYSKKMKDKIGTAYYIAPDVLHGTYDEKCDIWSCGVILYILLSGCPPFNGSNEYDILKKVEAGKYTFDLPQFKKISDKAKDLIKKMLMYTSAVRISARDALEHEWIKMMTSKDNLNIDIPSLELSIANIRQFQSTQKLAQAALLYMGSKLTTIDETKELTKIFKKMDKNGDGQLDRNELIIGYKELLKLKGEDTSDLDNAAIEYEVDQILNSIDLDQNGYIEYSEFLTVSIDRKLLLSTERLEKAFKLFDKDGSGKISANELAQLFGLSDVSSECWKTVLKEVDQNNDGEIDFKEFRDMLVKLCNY

As a reminder, the inhibition is the relative decrease from the control value, in per cent. Regarding `O=C(Nc1ccc(Oc2ccccc2)cc1)N1CCC(CCN2CCC(c3c[nH]c4ccccc34)CC2)CC1`, the growth inhibition in experiment [1] was 36%; in experiment [4], 100% (active). Besides, the results for the inhibition in experiment [2] and in experiment [3] were 42% and 7%, respectively. Further, the result in experiment [5], in experiment [6], in experiment [7] and in experiment [8] was inactive.

Turning to `O=c1cc(NCCCNC2CCOc3c(I)cc(Cl)cc32)[nH]c2ccccc12` (stereo not given), the growth inhibition in experiment [1] is 48%; in experiment [4], 96% (active). The figures for the inhibition in experiment [2] and in experiment [3] were -10% and -1%, respectively. Also, the result in experiment [5], in experiment [6], in experiment [7] and in experiment [8] was inactive.

In the case of `O=C(COc1ccccc1Cl)N1CCc2cc3nccc(N4CCN5CCC[C@H]5C4)c3cc21`, the values for the growth inhibition in experiment [1] and in experiment [4] were 99% (active) and 91% (active), respectively. Besides, the inhibition in experiment [2] is 4%; in experiment [3] it was -1%. The outcome in experiment [5], in experiment [6], in experiment [7] and in experiment [8] was inactive.

In the case of `Cc1cnc2cc3c(cc2c1N1CCN(C)CC1)NCC3`, the results for the growth inhibition in experiment [1] and in experiment [4] were 69% (active) and 102% (active), respectively. In addition, the inhibition in experiment [2] was 12%; in experiment [3] it was 3%. Besides, the outcome in experiment [5], in experiment [6], in experiment [7] and in experiment [8] was inactive.

For `CC(=O)c1sc(Cc2nc3ccccc3s2)nc1C`, the growth inhibition was 88% (active) in experiment [1] and 94% (active) in experiment [4]. In addition, the inhibition in experiment [2] is -13%; in experiment [3], 1%. Moreover, the outcome in experiment [5], in experiment [6], in experiment [7] and in experiment [8] was inactive.

As to `CCc1ccc(-n2c(=O)c3cccnc3n2CC(=O)NC2CCCC2)cc1`, the growth inhibition was 27% in experiment [1] and 98% (active) in experiment [4]. The inhibition in experiment [2] is -1%; in experiment [3] it was -7%. For the same molecule, the result in experiment [5], in experiment [6], in experiment [7] and in experiment [8] was inactive.

Consider `Cn1cncc1C(=O)Nc1cccc(-c2cccc(-c3nc4ccc(C(F)(F)F)cc4[nH]3)c2)c1`, for which the results for the growth inhibition in experiment [1] and in experiment [4] were 99% (active) and 103% (active), respectively. For the same molecule, the inhibition was 38% in experiment [2] and 0% in experiment [3]. Also, the outcome in experiment [5], in experiment [6], in experiment [7] and in experiment [8] was inactive.

On to `c1ccc2[nH]c(-c3ccc(-c4ccc(CN5CCN(CCN6CCOCC6)CC5)cc4)cc3)nc2c1`, for which the growth inhibition in experiment [1] is 99% (active); in experiment [4], 98% (active). Further, the results for the inhibition in experiment [2] and in experiment [3] were 43% and -1%, respectively. For the same molecule, the result in experiment [5], in experiment [6], in experiment [7] and in experiment [8] was inactive.

Consider `O=C1COC2(CN1C1CCN(Cc3ccc(O)cc3Cl)C1)c1ccccc1-c1ccccc12` (stereo not given), for which the growth inhibition was 70% (active) in experiment [1] and 82% (active) in experiment [4]. The inhibition in experiment [2] was 10%; in experiment [3] it was -1%. Also, the outcome in experiment [5], in experiment [6], in experiment [7] and in experiment [8] was inactive.

With `COc1cc2ncnc(Nc3ccc(OCc4ccccc4)c(I)c3)c2cc1OC`, the values for the growth inhibition in experiment [1] and in experiment [4] were 62% (active) and 98% (active), respectively. For the same molecule, the inhibition in experiment [2] was 11%; in experiment [3], 5%. Further, the result in experiment [5], in experiment [6], in experiment [7] and in experiment [8] was inactive.

Consider `O=[N+]([O-])c1cccc(S(=O)(=O)N2CCN(CC(O)COc3ccc(-c4ccccc4)cc3)CC2)c1` (stereo not given), for which the growth inhibition is 32% in experiment [1] and 94% (active) in experiment [4]. The inhibition in experiment [2] is 11%; in experiment [3], 0%. The outcome in experiment [5], in experiment [6], in experiment [7] and in experiment [8] was inactive.

On to `c1cncc(CCNCc2ccc(-c3cccc(-c4nc5ccccc5[nH]4)c3)cc2)c1`, for which the results for the growth inhibition in experiment [1] and in experiment [4] were 99% (active) and 102% (active), respectively. For the same molecule, the inhibition was 39% in experiment [2] and -2% in experiment [3]. Moreover, the result in experiment [5], in experiment [6], in experiment [7] and in experiment [8] was inactive.

In the case of `Oc1ccc(CCNc2nc(NCCOc3cccc4ccccc34)nc(N3CCNCC3)n2)cc1`, the growth inhibition in experiment [1] was 8%; in experiment [4] it was 96% (active). In addition, the inhibition in experiment [2] is 21%; in experiment [3], 1%. Besides, the result in experiment [5], in experiment [6], in experiment [7] and in experiment [8] was inactive.

For `COc1cccc(CCc2nc3c(N4CCC(Cc5ccccc5)CC4)cccc3n2CC2CNCCO2)c1` (stereo not given), the growth inhibition in experiment [1] is 96% (active); in experiment [4] it was 94% (active). For the same molecule, the inhibition in experiment [2] and in experiment [3] was 4% each time. The result in experiment [5], in experiment [6], in experiment [7] and in experiment [8] was inactive.

`O=C(NCC(NCCCNc1cc(=O)c2ccccc2[nH]1)c1cc(Br)cc(Br)c1)C1=CCCC1` (stereo not given): the growth inhibition is 48% in experiment [1] and 96% (active) in experiment [4]. Moreover, the inhibition is -4% in experiment [2] and 7% in experiment [3]. Besides, the outcome in experiment [5], in experiment [6], in experiment [7] and in experiment [8] was inactive.

For `Clc1ccc2c(NCCc3ccccn3)ccnc2c1`, the figures for the growth inhibition in experiment [1] and in experiment [4] were 72% (active) and 92% (active), respectively. Moreover, the inhibition is 13% in experiment [2] and -1% in experiment [3]. For the same molecule, the outcome in experiment [5], in experiment [6], in experiment [7] and in experiment [8] was inactive.

For the molecule `COc1cc(C(=O)Nc2nc3ccccc3[nH]2)ccc1OCC(=O)Nc1cccc(C(F)(F)F)c1`, the results for the growth inhibition in experiment [1] and in experiment [4] were 33% and 100% (active), respectively. In addition, the inhibition in experiment [2] was 33%; in experiment [3], -8%. For the same molecule, the outcome in experiment [5], in experiment [6], in experiment [7] and in experiment [8] was inactive.

Consider `CCOCc1cnc(C)nc1NCC(=O)c1c(C)[nH]c2cc(C)ccc12`, for which the growth inhibition in experiment [1] was 76% (active); in experiment [4], 89% (active). For the same molecule, the inhibition in experiment [2] was 8%; in experiment [3], 4%. The outcome in experiment [5], in experiment [6], in experiment [7] and in experiment [8] was inactive.

Turning to `CCOC(=O)N1NC(=O)N(c2ccccc2)C1(c1ccccc1)c1ccccc1`, the growth inhibition in experiment [1] was 82% (active); in experiment [4], 96% (active). In addition, the inhibition in experiment [2] is 5%; in experiment [3], 6%. The outcome in experiment [5], in experiment [6], in experiment [7] and in experiment [8] was inactive.

With `CC1CCN(Cc2ccc(NC(=O)c3cc4ccc5cccnc5c4[nH]3)cc2)CC1`, the growth inhibition in experiment [1] is 93% (active); in experiment [4], 101% (active). In addition, the inhibition is 10% in experiment [2] and -1% in experiment [3]. In addition, the result in experiment [5], in experiment [6], in experiment [7] and in experiment [8] was inactive.
